Data: PubChem BioAssay
Results filed as inconclusive are left out. Active and inactive are the calls of the source. Unless noted, no stated cut-off is given here; in the data, active means inhibition above about 30%; inactive means the rest.

Experiments:
[1] = reducers of endogenous Her2 protein level, primary screen, SKBR3 breast tumor cells, AlphaScreen, ATP viability (AID 461;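 active means Her2 level under about 52% in both replicate screens, with viability over 70% of control, limit read from the data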;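 on Her2 level: lower value means less Her2 protein in the cells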;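 on viability: percent of carrier control wells set as 100% viability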); conditions: 18-24 h, measured here: SKBR3 viability, ATP luminescence, at 10 µM
[2] = target: Receptor tyrosine-protein kinase erbB-2 (Homo sapiens) (UniProt P04626); assay: as above; conditions: 18-24 h, at 10 µM, stronger effect = lower value
Sequence of Receptor tyrosine-protein kinase erbB-2 (Homo sapiens) (P04626 whole entry, looked up): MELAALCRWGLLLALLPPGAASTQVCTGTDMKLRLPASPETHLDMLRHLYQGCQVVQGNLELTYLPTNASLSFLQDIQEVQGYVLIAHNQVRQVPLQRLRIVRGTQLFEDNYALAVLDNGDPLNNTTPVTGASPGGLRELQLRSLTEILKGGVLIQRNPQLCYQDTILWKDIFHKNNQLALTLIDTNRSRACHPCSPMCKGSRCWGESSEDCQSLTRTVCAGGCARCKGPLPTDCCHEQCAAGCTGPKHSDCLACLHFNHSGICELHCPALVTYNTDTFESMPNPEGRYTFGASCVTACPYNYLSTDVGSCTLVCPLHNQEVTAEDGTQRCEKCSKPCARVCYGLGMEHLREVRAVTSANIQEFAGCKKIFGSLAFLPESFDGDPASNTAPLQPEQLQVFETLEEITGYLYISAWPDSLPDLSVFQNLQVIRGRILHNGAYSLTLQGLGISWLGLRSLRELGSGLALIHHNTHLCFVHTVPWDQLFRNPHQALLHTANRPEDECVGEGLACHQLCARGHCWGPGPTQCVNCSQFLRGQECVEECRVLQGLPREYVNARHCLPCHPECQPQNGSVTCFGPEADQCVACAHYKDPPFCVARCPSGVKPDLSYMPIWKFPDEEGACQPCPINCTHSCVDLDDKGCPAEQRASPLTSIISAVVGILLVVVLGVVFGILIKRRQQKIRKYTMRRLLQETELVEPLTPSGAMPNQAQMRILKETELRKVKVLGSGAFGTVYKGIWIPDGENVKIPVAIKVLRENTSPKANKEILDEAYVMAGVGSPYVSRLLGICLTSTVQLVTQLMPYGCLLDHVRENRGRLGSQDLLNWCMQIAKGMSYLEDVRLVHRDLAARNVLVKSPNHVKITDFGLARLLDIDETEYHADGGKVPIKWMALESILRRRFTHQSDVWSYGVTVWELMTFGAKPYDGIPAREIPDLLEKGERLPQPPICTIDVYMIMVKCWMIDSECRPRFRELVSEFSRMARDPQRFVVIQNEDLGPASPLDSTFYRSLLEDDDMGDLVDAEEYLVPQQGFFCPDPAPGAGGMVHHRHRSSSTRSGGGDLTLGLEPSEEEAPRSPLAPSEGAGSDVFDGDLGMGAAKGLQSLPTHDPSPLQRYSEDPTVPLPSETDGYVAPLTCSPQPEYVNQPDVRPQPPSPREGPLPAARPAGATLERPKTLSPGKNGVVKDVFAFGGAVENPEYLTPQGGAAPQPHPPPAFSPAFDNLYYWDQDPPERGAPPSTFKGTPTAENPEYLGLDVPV

[3] = SK-BR-3 cell growth inhibitors, pilot screen, 24 h, human (AID 572;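 active means viability at or below 10% of carrier control in both of two separate runs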;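 further: compound exposure lasted between 18 and 24 h rather than exactly 24 h; 100% = carrier-treated control wells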); conditions: SK-BR-3 viability, CellTiter-Glo luminescence, at 10 µM, stronger effect = lower value
[4] = HUVEC growth inhibition – cell-based, human, primary screen (AID 575;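 active means viability at or below 30% in both replicate assays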;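 further: 100% = median of untreated cell wells with 0.1% DMSO on each plate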); conditions: HUVEC proliferation, CellTiter-Glo luminescence, 72 h; at 10 µM; stronger effect = lower value
[5] = growth inhibitors of H69AR lung tumor, primary screen, human, duplicate replicates (AID 580;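 active means viability at or under a set limit in both replicates, limit being median viability minus 3 SD, cut at about 48% in these data, passing the limit was not always enough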;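 further: 100% = mean luminescence of untreated wells and 0% = no signal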); conditions: H69AR lung tumor cells viability, ATP luminescence, 72 h; at 10 µM; stronger effect = lower value
[6] = reversal of MRP1-mediated doxorubicin resistance, pilot screen, H69AR cells, doxorubicin co-treatment (AID 601;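 active means viability loss from added drug above about 55%, and viability with drug at most 40%, in both replicates, limit read from the data, passing the limit was not always enough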); conditions: CellTiter-Glo, 72 h, at 10 µM; for differential viability (reversal): stronger effect = higher value
[7] = 384-well plate pilot, post-Golgi transport modulator project, inhibition of yeast transport mutant growth (AID 636; in the data active means inhibition above about 31%); conditions: absorbance 615 nm, about 18 h, stronger effect = higher value
[8] = growth suppression of yeast trafficking mutant, preliminary HTS, modulators of trafficking downstream of Golgi apparatus project, 1536-format plate, OD 615 nm (AID 637); conditions: yeast transport mutant growth, absorbance 615 nm, 18 h; stronger effect = higher value
[9] = OD615 S. cerevisiae growth inhibition, permissive medium, pilot counter-assay, permissive growth control for S. cerevisiae lifespan shortening project (AID 705;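 active means growth inhibition above 25% in both replicates, a cutoff set 3 SD above the mean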); conditions: OD615, 24 h, at 10 µM, stronger effect = higher value
[10] = Restrictive medium S. cerevisiae growth inhibition, OD615, pilot screen of yeast lifespan reduction project, restrictive growth control (AID 706;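 active means growth inhibition above a set limit, 3 SD over mean compound inhibition, in both replicates, cut at about 43% in these data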;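 further: modified DeaD lifespan yeast strain shifted to restrictive glucose medium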); conditions: OD615, 48 h, at 10 µM, stronger effect = higher value
[11] = viability gain of MRP-1-high H69AR cells under doxorubicin, pilot screen, MRP-1 activator project, CellTiter-Glo, duplicate (AID 807;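 active means viability increase at or above a cutoff of the median across tested compounds plus 3 SD, cut at about 8.5% in these data, passing the limit was not always enough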;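 further: compound pretreatment 18-22 h then 72 h combined with doxorubicin; 0% = doxorubicin alone and 100% = vehicle without doxorubicin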); conditions: H69AR viability with doxorubicin, CellTiter-Glo luminescence; at 10 µM; stronger effect = higher value
[12] = growth suppression of beta-catenin knockout HCT116, pilot screen, human colon tumor cells (AID 823;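 active means cell viability at or below a set limit in both duplicate runs, the limit being the all-compound median minus 4 SD, cut at about 23% in these data, passing the limit was not always enough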;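 further: 0% = wells killed by 20 µM Hyamine and 100% = untreated DMSO cell wells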); conditions: CellTiter-Glo, 60 h, at 10 µM, stronger effect = lower value
[13] = growth suppression of PTEN-deleted HCT116, pilot screen, cell-based, HCT116 clonal line, CellTiter-Glo (AID 824;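 active means viability at or below 27.92% in each of two runs, the all-compound median minus 4 SD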;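 further: 0% = 20 µM Hyamine control and 100% = vehicle cell control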); conditions: 60 h, at 10 µM, stronger effect = lower value
[14] = inhibitors of the yeast RAM network, pilot screen, dse1pr::URA3 reporter, 5-FOA selection (AID 869;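 active means inhibition over a set limit, the all-compound mean plus 3 SD, in both replicate runs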;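 further: 0% = DMSO wells with no growth and 100% = 10 µM 1-NA-PP1 with full growth; RAM network block rescues cells from 5-FOA so hits raise OD615 growth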); conditions: S. cerevisiae dse1pr::URA3 5-FOA growth, OD615, 2 d; at 10 µM; stronger effect = higher value; strain carries analog-sensitive mutant Cbk1 kinase
[15] = RAM signaling pathway blockade in yeast – S. cerevisiae, Pdr1DBD-CYC8 efflux-inhibited sensitized strain, primary screen (AID 1298;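 active means RAM network inhibition above 8.4% in each of two replicates, 3 SD over the compound average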;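 further: 0% = DMSO untreated cells without growth and 100% = 10 µM 1-NA-PP1 full growth; higher means more yeast growth rescued from 5-FOA killing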); conditions: S. cerevisiae cbk1-as DSE1-URA3 strain, 5-FOA growth OD615, 2 d; at 50 µM; stronger effect = higher value
[16] = H69AR cells + 2 uM doxorubicin, measured here: viability with 2 uM doxorubicin, stronger effect = lower value
[17] = H69AR cells, compound alone cytotoxicity

CCN(CCCNS(=O)(=O)c1ccc2c(c1)oc(=O)n2C)c1cccc(C)c1
90.1%: viability [6, 17]
inactive: Her2 level [2] 100% | viability [3] 88% | viability [4] 106% | viability [5] 90.1% | differential viability (reversal) ([6]; H69AR cells + 2 uM doxorubicin) 5.6% | inhibition [7] -0.38% | inhibition [8] 1.33% | growth inhibition [9] -12% | growth inhibition [10] -10.2% | viability increase [11] -3.21% | viability [12] 87.2% | viability [13] 89.5% | inhibition [14] 0.695% | RAM network inhibition [15] 7.59%
84.5%: viability [6, 16]
88%: viability [1]

Cc1ccc(-n2nc(C)c3cc(C(=O)O)sc32)cc1
97%: viability [1]
inactive: Her2 level [2] 95.5% | viability [3] 97% | viability [4] 70.7% | viability [5] 87.2% | differential viability (reversal) ([6]; H69AR cells + 2 uM doxorubicin) 0.315% | inhibition [7] -2.31% | inhibition [8] -2% | growth inhibition [9] 16% | growth inhibition [10] 21.7% | viability increase [11] -2.19% | viability [12] 93.1% | viability [13] 94.9% | inhibition [14] 2.74% | RAM network inhibition [15] -1.34%
86.8%: viability [6, 16]
87.2%: viability [6, 17]

COc1ccc(OC)c(C2=NOC(C(=O)Nc3cc(C)nn3-c3ccccc3)C2)c1 (stereo not drawn)
inactive: Her2 level [2] 106% | viability [3] 86.5% | viability [4] 114% | viability [5] 95.2% | differential viability (reversal) ([6]; H69AR cells + 2 uM doxorubicin) 9.74% | inhibition [7] -2.56% | inhibition [8] -0.33% | growth inhibition [9] -7.35% | growth inhibition [10] -4.62% | viability increase [11] 0.16% | viability [12] 94.2% | viability [13] 94.9% | inhibition [14] 1.83% | RAM network inhibition [15] 7.22%
85.5%: viability [6, 16]
95.2%: viability [6, 17]
86.5%: viability [1]

COc1ccc(C2CC(c3ccc(Cl)cc3Cl)n3nc(N)nc3N2)cc1 (stereo not drawn)
inactive: Her2 level [2] 93.5% | viability [3] 95% | viability [4] 79.8% | viability [5] 90.4% | differential viability (reversal) ([6]; H69AR cells + 2 uM doxorubicin) -0.635% | inhibition [7] 0.64% | inhibition [8] 3.67% | growth inhibition [9] 7.35% | growth inhibition [10] 25.7% | viability increase [11] 3.63% | viability [12] 90.9% | viability [13] 91.3% | inhibition [14] 1.59% | RAM network inhibition [15] 4.26%
95%: viability [1]
91.1%: viability [6, 16]
90.4%: viability [6, 17]

COc1ccc(N(C)C(=O)CCS(=O)(=O)c2cccc3nonc23)c(OC)c1
89%: viability [1]
104%: viability [6, 17]
inactive: Her2 level [2] 86.5% | viability [3] 89% | viability [4] 95.7% | viability [5] 104% | differential viability (reversal) ([6]; H69AR cells + 2 uM doxorubicin) 9.71% | inhibition [7] -6.71% | inhibition [8] -3.49% | growth inhibition [9] -16.1% | growth inhibition [10] -20.6% | viability increase [11] -0.31% | viability [12] 100% | viability [13] 98.8% | inhibition [14] 1.43% | RAM network inhibition [15] 3.65%
93.9%: viability [6, 16]

CCc1cc2c(=O)c(-c3nc4ccccc4[nH]3)coc2c(CN2CCC(C)CC2)c1O
82.6%: viability [6, 17]
82%: viability [6, 16]
inactive: Her2 level [2] 116% | viability [3] 96% | viability [4] 99.1% | viability [5] 82.6% | differential viability (reversal) ([6]; H69AR cells + 2 uM doxorubicin) 0.66% | inhibition [7] -1.03% | inhibition [8] 1.83% | growth inhibition [9] 6.25% | growth inhibition [10] 18.5% | viability increase [11] -2.14% | viability [12] 92.3% | viability [13] 85.6% | inhibition [14] -0.2% | RAM network inhibition [15] -2.41%
96%: viability [1]

C=CCOc1ccc(/C(CC)=N/O)c(OC)c1
101%: viability [6, 17]
93.5%: viability [1]
90.9%: viability [6, 16]
inactive: Her2 level [2] 104% | viability [3] 93.5% | viability [4] 70.4% | viability [5] 101% | differential viability (reversal) ([6]; H69AR cells + 2 uM doxorubicin) 10.5% | inhibition [7] -1.82% | inhibition [8] 0.5% | growth inhibition [9] -19.1% | growth inhibition [10] -11.4% | viability increase [11] -0.09% | viability [12] 96.7% | viability [13] 105% | inhibition [14] 0.56% | RAM network inhibition [15] -0.68%

COc1cc2c(cc1OC)CN(C(=O)CSc1nnc3scc(-c4ccccc4)n13)CC2
85.3%: viability [6, 17]
active: growth inhibition [10] 69%
96%: viability [1]
77.2%: viability [6, 16]
inactive: Her2 level [2] 97% | viability [3] 96% | viability [4] 86.7% | viability [5] 85.3% | differential viability (reversal) ([6]; H69AR cells + 2 uM doxorubicin) 8.16% | inhibition [7] -0.53% | inhibition [8] -3.77% | growth inhibition [9] 16.4% | viability increase [11] -3.13% | viability [12] 99.4% | viability [13] 94.6% | inhibition [14] 1.08% | RAM network inhibition [15] 3.4%

CCN(CC)C(=O)C1CCCN(c2ncnc3c2cnn3-c2ccc(Cl)cc2)C1 (stereo not drawn)
inactive: Her2 level [2] 96.5% | viability [3] 94.5% | viability [4] 49.2% | viability [5] 86.1% | differential viability (reversal) ([6]; H69AR cells + 2 uM doxorubicin) 2.38% | inhibition [7] -4.4% | inhibition [8] -2.17% | growth inhibition [9] -7.13% | growth inhibition [10] 5.38% | viability increase [11] 3.1% | viability [12] 66% | viability [13] 69.7% | inhibition [14] 0.62% | RAM network inhibition [15] -2.04%
83.7%: viability [6, 16]
86.1%: viability [6, 17]
94.5%: viability [1]
